Experimental data published in PubChem BioAssay (NCI).
Compounds without any hit were thinned out: in the full panel of roughly 83,000, 20% have a hit.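 In brief: 96-well plates, 48 h treatment, single concentration, percent growth endpoint.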 Activity calls are given as the source filed them. The calls were made as follows: active = growth percent below 10; inactive = the rest.

Key:
Experiment in all cases: NCI-60 one-dose screen, 48 h (100 = growth as untreated, 0 = no growth, -100 = all killed)
Settings in all cases: 10 µM unless noted
NCI-H23 lung = system: NCI-H23 lung
NCI-H226 lung = system: NCI-H226 lung
NCI-H322M lung = system: NCI-H322M lung
HOP-62 NSCLC = system: HOP-62 NSCLC
NCI-H460 lung = system: NCI-H460 lung
HOP-92 NSCLC = system: HOP-92 NSCLC
NCI-H522 lung = system: NCI-H522 lung
A549/ATCC NSCLC = system: A549/ATCC NSCLC
786-0 renal = system: 786-0 renal
COLO 205 colon = system: COLO 205 colon

Measured: growth

COc1ccc(S(=O)(=O)NCCCNc2nccc(-c3c(-c4cccc([N+](=O)[O-])c4)nc4sccn34)n2)cc1
inactive: NCI-H23 lung 47.3% | NCI-H226 lung 34.8% | NCI-H322M lung 67.6% | HOP-62 NSCLC 61% | NCI-H460 lung 44.4% | HOP-92 NSCLC 82.1% | NCI-H522 lung 32.4% | A549/ATCC NSCLC 52.2% | 786-0 renal 66.6% | COLO 205 colon 36.4%

CN(C)c1oc(C2OC2c2ccccc2)nc1C#N (stereo not given)
inactive: NCI-H23 lung 95.2% | NCI-H226 lung 80.7% | NCI-H322M lung 81.6% | HOP-62 NSCLC 75.6% | NCI-H460 lung 109% | HOP-92 NSCLC 79% | NCI-H522 lung 87.7% | A549/ATCC NSCLC 90.8% | 786-0 renal 102% | COLO 205 colon 94.5%

Cc1cc(N/N=C/c2nc(-c3ccccc3)oc2C)c2cc(Cl)ccc2n1
inactive: NCI-H226 lung 81.4% | HOP-62 NSCLC 10.5%
active: NCI-H23 lung -19.6% | NCI-H322M lung -54.8% | NCI-H460 lung -78.3% | HOP-92 NSCLC -61.9% | NCI-H522 lung -59.4% | A549/ATCC NSCLC -76.8% | 786-0 renal -83.1% | COLO 205 colon -71.9%

COc1cc2c(cc1OCCCN1CCN(CCCn3c4ccccc4c4ccccc43)CC1)N=C[C@@H]1CCCN1C2=O
active: NCI-H23 lung -30.6% | NCI-H226 lung -80.4% | NCI-H322M lung -65.5% | HOP-62 NSCLC -66% | NCI-H460 lung -96.9% | HOP-92 NSCLC -80.5% | NCI-H522 lung -26.6% | A549/ATCC NSCLC -37.5% | 786-0 renal -70.3% | COLO 205 colon -98.8%

COc1cc(C(=O)/C=C/c2ccc3nc(-c4cc(F)cc(F)c4)sc3c2)cc(OC)c1OC
inactive: NCI-H23 lung 99.3% | NCI-H226 lung 120% | NCI-H322M lung 93% | HOP-62 NSCLC 92.3% | NCI-H460 lung 110% | HOP-92 NSCLC 83.4% | NCI-H522 lung 97.4% | A549/ATCC NSCLC 94.2% | 786-0 renal 93.4% | COLO 205 colon 115%

CC(=O)c1cc2c(N)c(C(=O)Nc3cccc4c3OCCO4)sc2nc1C
inactive: NCI-H23 lung 96% | NCI-H226 lung 88.9% | NCI-H322M lung 100% | HOP-62 NSCLC 80.7% | NCI-H460 lung 82.1% | HOP-92 NSCLC 99.2% | NCI-H522 lung 67.7% | A549/ATCC NSCLC 71.4% | 786-0 renal 97.9% | COLO 205 colon 86.6%

COc1cc(-c2nn(-c3cccc(NC(=O)c4ccccc4)c3)cc2-c2ccncc2)ccc1Cl
inactive: NCI-H23 lung 33.8% | NCI-H226 lung 39.1% | NCI-H322M lung 52.3% | HOP-62 NSCLC 27.1% | 786-0 renal 21.3%
active: NCI-H460 lung 2.74% | HOP-92 NSCLC 9.19% | NCI-H522 lung -29.6% | A549/ATCC NSCLC 4.81% | COLO 205 colon 2.21%

Cc1nc2ncccc2nc1Nc1ccc(S(=O)(=O)Nc2cncs2)cc1
inactive: NCI-H23 lung 85% | NCI-H226 lung 92.5% | NCI-H322M lung 101% | HOP-62 NSCLC 94% | NCI-H460 lung 97.1% | HOP-92 NSCLC 65.4% | NCI-H522 lung 103% | A549/ATCC NSCLC 103% | 786-0 renal 96.3% | COLO 205 colon 98.9%

COc1cc(-c2nn(-c3cccc(NC(=O)Nc4ccc(Cl)c(Cl)c4)c3)cc2-c2ccncc2)ccc1Cl
active: NCI-H23 lung 1.67% | NCI-H226 lung 9.61% | NCI-H460 lung 2.32% | HOP-92 NSCLC -34.3% | NCI-H522 lung -14.7% | A549/ATCC NSCLC -5.88% | COLO 205 colon -80.4%
inactive: NCI-H322M lung 38.8% | HOP-62 NSCLC 10.2% | 786-0 renal 15.3%

C=C1C(=O)O[C@H]2[C@H]1CC/C(Cn1cc(-c3cccc(Cl)c3)nn1)=C\CC[C@@]1(C)O[C@@H]21
inactive: NCI-H322M lung 66.2% | NCI-H460 lung 16.6% | A549/ATCC NSCLC 31%
active: NCI-H23 lung -35% | NCI-H226 lung -57.9% | HOP-62 NSCLC -38.4% | HOP-92 NSCLC -73.2% | NCI-H522 lung -74.4% | 786-0 renal -83.9% | COLO 205 colon -79.5%

CC1(C)C(=O)/C(=C\c2ccc(C(F)(F)F)cc2)C[C@]2(C)[C@H]3CC[C@@H]4[C@H]5[C@H](C(=O)/C=C/c6ccc(C(F)(F)F)cc6)CC[C@]5(CO)CC[C@@]4(C)[C@]3(C)CC[C@@H]12
inactive: NCI-H23 lung 100% | NCI-H226 lung 91.4% | NCI-H322M lung 101% | HOP-62 NSCLC 101% | NCI-H460 lung 99.4% | HOP-92 NSCLC 93.7% | NCI-H522 lung 97.9% | A549/ATCC NSCLC 90.6% | 786-0 renal 107% | COLO 205 colon 115%

Cc1ccc(-c2cc3nc(-c4ccccc4)nc(C(Cl)Cl)n3n2)cc1
active: NCI-H322M lung -85.9% | HOP-62 NSCLC -60.1% | NCI-H460 lung -48% | HOP-92 NSCLC -81.5% | A549/ATCC NSCLC -58.1% | 786-0 renal -79.3% | COLO 205 colon -66.1%
inactive: NCI-H23 lung 30.3% | NCI-H226 lung 70.9% | NCI-H522 lung 95.4%

CN(C[C@H]1Cc2c(cccc2N2CCN(c3ncccn3)CC2)CN1)[C@H]1CCCc2cccnc21
inactive: NCI-H23 lung 45.5% | NCI-H226 lung 39.4% | NCI-H322M lung 50.3% | HOP-62 NSCLC 17.2% | NCI-H460 lung 20.7% | HOP-92 NSCLC 27.4% | NCI-H522 lung 52.6% | A549/ATCC NSCLC 25.7% | 786-0 renal 39.5% | COLO 205 colon 10.2%

Cc1ccc(S(=O)(=O)n2cc(C(=O)C(=O)N3CCOCC3)c3ccccc32)cc1
inactive: NCI-H23 lung 79.4% | NCI-H226 lung 82.4% | NCI-H322M lung 99.2% | HOP-62 NSCLC 84.7% | NCI-H460 lung 113% | HOP-92 NSCLC 26.6% | NCI-H522 lung 75.2% | A549/ATCC NSCLC 114% | 786-0 renal 92.4% | COLO 205 colon 112%

CCOC(=O)CC(=O)OC
inactive: NCI-H23 lung 106% | NCI-H226 lung 101% | NCI-H322M lung 111% | HOP-62 NSCLC 102% | NCI-H460 lung 101% | HOP-92 NSCLC 96.4% | NCI-H522 lung 90.2% | A549/ATCC NSCLC 101% | 786-0 renal 101% | COLO 205 colon 101%

CN1C(=O)N(C)C2C1NN=c1s/c(=C\c3cccnc3)c(=O)n12 (stereo not given)
inactive: NCI-H23 lung 86% | NCI-H226 lung 89.3% | NCI-H322M lung 89.1% | HOP-62 NSCLC 82.1% | NCI-H460 lung 83.8% | HOP-92 NSCLC 78.9% | NCI-H522 lung 72.2% | A549/ATCC NSCLC 84% | 786-0 renal 96.5% | COLO 205 colon 87%

Fc1ccccc1-c1nc(-c2nc3cc(Cl)c(Cl)cc3[nH]2)c2ccccn12
inactive: NCI-H23 lung 69.2% | NCI-H226 lung 78.5% | NCI-H322M lung 67.8% | HOP-62 NSCLC 68.8% | NCI-H460 lung 57.3% | HOP-92 NSCLC 49.6% | NCI-H522 lung 72.5% | A549/ATCC NSCLC 72.2% | 786-0 renal 86.4% | COLO 205 colon 89.6%

O=C(Nc1ccncc1)C(=O)c1cn(S(=O)(=O)c2ccccc2F)c2ccccc12
active: NCI-H522 lung -24.6%
inactive: NCI-H23 lung 25.9% | NCI-H226 lung 56.8% | NCI-H322M lung 97.2% | HOP-62 NSCLC 38.4% | NCI-H460 lung 75.8% | HOP-92 NSCLC 24.6% | A549/ATCC NSCLC 71.8% | 786-0 renal 36.9% | COLO 205 colon 103%

COc1ccc(C2=CC(c3cc(OC)c(OC)c(OC)c3)NC(=O)N2)cc1OC (stereo not given)
active: NCI-H322M lung -9.67% | NCI-H460 lung 1.25% | HOP-92 NSCLC 6.24% | NCI-H522 lung -8.71% | COLO 205 colon -24.1%
inactive: NCI-H23 lung 27.3% | NCI-H226 lung 64.3% | HOP-62 NSCLC 32.6% | A549/ATCC NSCLC 19% | 786-0 renal 27.9%

COc1cc(/C=C/C(=O)c2c(C)nc3ccccc3c2C)ccc1OCCCCOc1cc2c(cc1OC)C(=O)N1CCC[C@H]1C=N2
active: NCI-H23 lung -34.9% | NCI-H226 lung -80.9% | NCI-H322M lung -62.7% | HOP-62 NSCLC -49% | NCI-H460 lung -93.3% | HOP-92 NSCLC -49.1% | NCI-H522 lung -32.2% | A549/ATCC NSCLC -52.6% | 786-0 renal -88.1% | COLO 205 colon -100%

COc1ccc(NC(=O)CSc2nc(-c3ccc(OC)c(OC)c3)cc(-c3cc(OC)c(OC)c(OC)c3)n2)cc1
inactive: NCI-H23 lung 101% | NCI-H226 lung 108% | NCI-H322M lung 90.4% | HOP-62 NSCLC 106% | NCI-H460 lung 97.7% | HOP-92 NSCLC 76.8% | NCI-H522 lung 79.6% | A549/ATCC NSCLC 95.7% | 786-0 renal 95.1% | COLO 205 colon 82.5%

COc1ccc(-c2c(N)n[nH]c2-c2cc(OC)c(OC)c(OC)c2)cc1
active: NCI-H460 lung 6.89% | NCI-H522 lung -21.3% | COLO 205 colon 4.54%
inactive: NCI-H23 lung 36.9% | NCI-H226 lung 82.7% | NCI-H322M lung 43.9% | HOP-62 NSCLC 41.1% | HOP-92 NSCLC 70.1% | A549/ATCC NSCLC 25.9% | 786-0 renal 33.7%

Cc1ccc2ccccc2c1C[n+]1ccccc1
inactive: NCI-H23 lung 86.5% | NCI-H226 lung 99.3% | NCI-H322M lung 109% | HOP-62 NSCLC 84.8% | NCI-H460 lung 114% | HOP-92 NSCLC 79.3% | NCI-H522 lung 100% | A549/ATCC NSCLC 99.1% | 786-0 renal 102% | COLO 205 colon 112%

COc1ccc(S(=O)(=O)n2cc(C(=O)C(=O)Nc3ccncc3)c3ccccc32)cc1F
inactive: NCI-H23 lung 65.2% | NCI-H226 lung 82.9% | NCI-H322M lung 88.6% | HOP-62 NSCLC 61.4% | NCI-H460 lung 69.5% | HOP-92 NSCLC 62.1% | NCI-H522 lung 65.3% | A549/ATCC NSCLC 71% | 786-0 renal 84.7% | COLO 205 colon 94%

COc1ccc(/C=C2\CN(Cc3cn(CCNc4ccnc5cc(Cl)ccc45)nn3)C/C(=C\c3ccc(OC)c(OC)c3)C2=O)cc1OC
active: HOP-62 NSCLC -7.73% | NCI-H460 lung -28.5% | HOP-92 NSCLC -16.1% | NCI-H522 lung -67.8%
inactive: NCI-H23 lung 48% | NCI-H226 lung 17% | NCI-H322M lung 44.7% | A549/ATCC NSCLC 22.7% | 786-0 renal 15.9% | COLO 205 colon 10.1%

COc1cc2c(c(OC)c1OC)-c1ccc(N)c(=O)cc1[C@@H](NC(C)=O)CC2
inactive: NCI-H226 lung 40.1% | NCI-H322M lung 27.4% | HOP-62 NSCLC 46.1% | HOP-92 NSCLC 31% | A549/ATCC NSCLC 21.3% | 786-0 renal 19.7%
active: NCI-H23 lung 4.57% | NCI-H460 lung -2.43% | NCI-H522 lung -34.2% | COLO 205 colon -71.8%

O=C([O][Sn]([O]C(=O)c1ccccn1)([c]1ccccc1)[c]1ccccc1)c1ccccn1
inactive: NCI-H23 lung 55.2% | NCI-H226 lung 65.5% | NCI-H322M lung 123% | HOP-62 NSCLC 98.9% | NCI-H460 lung 107% | HOP-92 NSCLC 74.5% | A549/ATCC NSCLC 103% | 786-0 renal 96.2% | COLO 205 colon 77.4%
active: NCI-H522 lung -68.7%
